In PubChem BioAssay AID2155 (National Center for Advancing Translational Sciences (NCATS), 2009):
Active and inactive are the calls of the source. Calls come from the whole dose curve.

molecular target: Polyunsaturated fatty acid lipoxygenase ALOX15 (Homo sapiens) (UniProt P16050); assay: Cuvette-Based Assay fo Inhibitors of 15-hLO-1 (15-human lipoxygenase 1): Series 1 - Round 1; details: purified 15-hLO-1, cuvette UV 234 nm product formation
Excerpt: Assay Provider: Holman, T.R., University of California, Santa Cruz Screening Center PI: Austin, Christopher P. Screening Center: NIH Chemical Genomics Center Human lipoxygenase 15hLO-1 is a member of the closely related lipoxygenase family of enzymes which catalyze the site-specific oxidation of arachidonic acid to various hormone precursor molecules and as such is a candidate for drug development in a variety of disease areas, such as cancer and inflammation. The enzyme activity of 15hLO-1 was determined by a direct measurement of product formation by monitoring the absorbance at 234 nm in a 2 mL cuvette. IC50 values of inhibitors were obtained by measuring the enzymatic rate at a variety of concentrations (Carroll et al, Segraves et al). A purified preparation of human 15hLO-1 was supplied by Professor Ted Holman, University of California, Santa Cruz. This assay is includes some confirmation and follow-up compounds for related primary screening assay AID 887. The follow-up compounds focus on analogues of current lead 15hLO-1 inhibitor series.
For control experiments, 2 mL of substrate buffer (7 uM arachidonic acid / 25 mM HEPES / 0.01% (v/v) Triton X-100, pH 7.5) was aliquoted in a cuvette with a magnetic stir bar. After equilibrium was ensured, an aliquot of inhibitor solvent was added (DMSO or MeOH), and equilibrium was once again assured. The reaction was started by adding enzyme to the cuvette and the reaction was followed until completed. The inhibition experiments were performed as above, except the actual inhibitory compound was added instead of vehicle. To achieve an IC50, typically 5 concentrations of the inhibitor were studied. If the inhibitor concentration was constant, then five different reaction volumes were used. Step \ Parameter \ Value \ Description 1; UV-Vis; 234 nm; Equilibration 2; Reagent; 2 mL; Substrate buffer 3; UV-Vis; 234 nm; Equilibration 4; Reagent; varies; Compound 5; UV-Vis; 234 nm; Equilibration 6; Reagent; 50-200 nM; Enzyme 15hLO-1 7; UV-Vis; 234 nm; Enzymatic reaction Step \ Notes 1. Blank cuvette to air. 2. 7 uM AA, 25 mM HEPES, 0.01% Triton X-100, pH 7.5. 3. No change in absorbance ensured. 4. Compound vehicle or compound in various concentrations depending on potency. 5. No change in absorbance ensured. 6. Enzyme concentration to achieve reaction rate between 0.02 and 0.04 AU/s. 7. Enzymatic reaction visualized until completion.

Polyunsaturated fatty acid lipoxygenase ALOX15 (Homo sapiens), sequence (P16050 whole entry, looked up): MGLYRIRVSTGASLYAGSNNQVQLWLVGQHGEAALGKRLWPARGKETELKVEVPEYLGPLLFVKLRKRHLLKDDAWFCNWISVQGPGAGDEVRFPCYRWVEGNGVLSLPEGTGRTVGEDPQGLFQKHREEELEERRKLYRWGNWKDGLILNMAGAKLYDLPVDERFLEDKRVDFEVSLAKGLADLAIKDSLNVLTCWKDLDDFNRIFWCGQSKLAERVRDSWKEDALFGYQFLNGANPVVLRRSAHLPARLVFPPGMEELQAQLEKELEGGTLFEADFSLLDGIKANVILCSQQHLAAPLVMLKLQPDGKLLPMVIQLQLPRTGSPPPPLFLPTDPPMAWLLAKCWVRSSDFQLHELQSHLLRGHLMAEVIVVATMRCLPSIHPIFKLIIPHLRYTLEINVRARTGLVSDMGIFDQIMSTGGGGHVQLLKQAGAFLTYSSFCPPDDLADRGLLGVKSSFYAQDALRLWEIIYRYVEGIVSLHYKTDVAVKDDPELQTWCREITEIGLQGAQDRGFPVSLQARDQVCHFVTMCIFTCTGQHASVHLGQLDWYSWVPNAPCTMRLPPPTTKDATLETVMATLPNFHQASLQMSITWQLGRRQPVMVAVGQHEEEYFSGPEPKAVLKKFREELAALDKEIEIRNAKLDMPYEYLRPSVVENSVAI

Potency, active:
OCC#CCSc1nnc(-c2cccc3ccccc23)o1 1000 nM
CC(C)Nc1oc(-c2cccc3ccccc23)nc1C#N 190 nM
O=C(OCC#CCSc1nnc(-c2cccc3ccccc23)o1)c1cnc[nH]1 1000 nM
COc1ccc(C(=O)OCC#CCSc2nnc(-c3cccc4ccccc34)o2)cc1 22 nM
O=C(OCC#CCSc1nnc(-c2cccc3ccccc23)o1)c1ccc(Br)cc1 16 nM
O=C(NCC#CCSc1nnc(-c2cccc3ccccc23)o1)c1cccs1 1000 nM
C=CCNc1nnc(-c2cccc3ccccc23)o1 1000 nM
O=C(OCC#CCSc1nnc(-c2cccc3ccccc23)s1)c1cccs1 25000 nM
O=C(OCC#CCSc1nnc(-c2cccc3ccccc23)o1)c1ccc(Cl)cc1 18 nM
O=C(OCC#CCNc1nnc(-c2cccc3ccccc23)o1)c1cccs1 1000 nM
N#Cc1nc(-c2cccc3ccccc23)oc1NCC#CCOC(=O)c1cccs1 25000 nM
